Results filed as inconclusive are left out. Activity calls are given as the source filed them. Unless noted, the call rests on the fitted dose curve; in most records, active means well fitted curve in the direction sought with a large enough effect in the repeat runs; inconclusive means weak or mixed curves; inactive means no such curve, though single readings can be large; an effect the other way counts as inactive or inconclusive.
Columns and labels:
[1] = qHTS assay to identify small molecule that activate the aryl hydrocarbon receptor (AhR) signaling pathway - cell viability counter screen (AID 743086);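 further: HepG2 liver cells carrying the AhR DRE luciferase reporter; series mostly up to about 70 µM; nearly all actives have a fitted effect of over 45% in size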
In short: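 Cytotoxicity counter screen: CellTiter-Fluor signal (30 min, 37 C) in 4000 HepG2 cells/well carrying the DRE-luciferase reporter, following 24 h compound exposure at 37 C.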

[2] = biological target: Peroxisome proliferator-activated receptor gamma (Homo sapiens) (UniProt P37231); assay: qHTS assay to identify small molecule agonists of the peroxisome proliferator-activated receptor gamma (PPARg) signaling pathway (AID 743094; active means well fitted activation curve with a large enough effect in the signal ratio in the repeat runs, not every such curve was filed as active; the % refers to the signal ratio)
Peroxisome proliferator-activated receptor gamma (Homo sapiens), sequence (P37231 whole entry, looked up): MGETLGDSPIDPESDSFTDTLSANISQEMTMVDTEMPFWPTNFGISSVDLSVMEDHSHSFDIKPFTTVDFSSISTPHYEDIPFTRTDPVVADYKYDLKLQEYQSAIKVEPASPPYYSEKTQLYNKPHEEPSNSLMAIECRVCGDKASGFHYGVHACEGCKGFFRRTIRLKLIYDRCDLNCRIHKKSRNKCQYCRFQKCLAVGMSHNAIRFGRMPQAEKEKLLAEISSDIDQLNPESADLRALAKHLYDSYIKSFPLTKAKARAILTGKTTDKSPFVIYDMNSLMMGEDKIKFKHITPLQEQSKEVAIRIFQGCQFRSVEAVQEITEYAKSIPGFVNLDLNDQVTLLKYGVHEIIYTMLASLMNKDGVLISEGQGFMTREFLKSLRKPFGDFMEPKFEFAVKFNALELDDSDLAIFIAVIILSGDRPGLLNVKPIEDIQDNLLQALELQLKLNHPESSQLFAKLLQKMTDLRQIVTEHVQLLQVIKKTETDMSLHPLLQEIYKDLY
In short: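 Stably transfected HEK293H cells (GeneBLAzer PPARg UAS-bla) were incubated with test substances for 17 h at 37C after a 5 h pre-incubation; beta-lactamase activity was then detected by FRET substrate fluorescence.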

[3] = biological target: Peroxisome proliferator-activated receptor gamma (Homo sapiens) (UniProt P37231); assay: qHTS assay to identify small molecule antagonists of the peroxisome proliferator-activated receptor gamma (PPARg) signaling pathway (AID 743191; calls by dose curve; further: series mostly up to about 63 µM; nearly all actives have a fitted effect of over 30% in size)
In short: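 Beta-lactamase reporter under UAS control in HEK293H PPARg-bla cells; compound treatment 17 h at 37C. Read-out: fluorescence intensity after 1 h room-temperature incubation with LiveBLAzer B/G FRET substrate.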

[4] = qHTS assay to identify small molecule antagonists of the peroxisome proliferator-activated receptor gamma (PPARg) signaling pathway - cell viability counter screen (AID 743194); further: nearly all actives have a fitted effect of over 55% in size
In short: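 Viability was measured as CellTiter-Glo luminescence in GeneBLAzer PPARg UAS-bla HEK293H cells. These cells had been exposed 17 h at 37 C to compounds together with rosiglitazone at 50 nM final, with the beta-lactamase readout taken in the same wells.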

[5] = qHTS assay for small molecule agonists of the antioxidant response element (ARE) signaling pathway (AID 743202; active means well fitted activation curve with a large enough effect in the signal ratio in the repeat runs, not every such curve was filed as active; the % refers to the signal ratio)
In short: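 Quantitative high-throughput format in HepG2 cells bearing an integrated ARE-beta-lactamase reporter. Compound exposure lasted 16 h at 37 C, and fluorescence was read 2 h after adding LiveBLAzer B/G substrate at room temperature.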

[6] = qHTS assay for small molecule agonists of the antioxidant response element (ARE) signaling pathway - cell viability counter screen (AID 743203; calls by dose curve; further: nearly all actives have a fitted effect of over 55% in size)
In short: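 Cells (ARE-bla HepG2, 2,000/well) receive DMSO-dissolved compounds after a 5 hrs rest. Plates incubate 16 hrs at 37C/5% CO2. CellTiter-Glo luminescence is then recorded after 30 min at room temperature.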

[7] = qHTS assay for small molecule activators of the heat shock response signaling pathway - cell viability counter screen (AID 743209); further: nearly all actives have a fitted effect of over 50% in size
In short: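 Quantitative HTS format, Tox21 10K library. HeLa cells carrying an HSE-driven beta-lactamase reporter were treated 5 h at 37 C, then assessed for viability by CellTiter-Glo luminescence.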

[8] = qHTS assay for small molecule activators of the heat shock response signaling pathway (AID 743210; active means well fitted activation curve with a large enough effect in the signal ratio in the repeat runs, with a control signal flat, not every such curve was filed as active; the % refers to the signal ratio;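 further: HeLa cells with beta-lactamase reporter driven by heat shock elements; series mostly up to about 63 µM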)
In short: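 HeLa HSE-bla cells, overnight plating; cpd in DMSO 5 h, 37 C; LiveBLAzer B/G FRET substrate 2.5 h RT; fluorescence intensity read.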

[9] = qHTS assay to identify small molecule agonists of the peroxisome proliferator-activated receptor delta (PPARd) signaling pathway - cell viability counter screen (AID 743211); further: nearly all actives have a fitted effect of over 55% in size
In short: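 Following 5 h plating at 37 C and 5% CO2, PPARd UAS-bla HEK293H cells took up test compounds for 17 h. Viability was quantified by luminescence 30 min after CellTiter-Glo addition at room temperature.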

[10] = biological target: Peroxisome proliferator-activated receptor delta (Homo sapiens) (UniProt Q03181); assay: qHTS assay to identify small molecule agonists of the peroxisome proliferator-activated receptor delta (PPARd) signaling pathway (AID 743212; calls by dose curve)
Peroxisome proliferator-activated receptor delta (Homo sapiens), sequence (Q03181 whole entry, looked up): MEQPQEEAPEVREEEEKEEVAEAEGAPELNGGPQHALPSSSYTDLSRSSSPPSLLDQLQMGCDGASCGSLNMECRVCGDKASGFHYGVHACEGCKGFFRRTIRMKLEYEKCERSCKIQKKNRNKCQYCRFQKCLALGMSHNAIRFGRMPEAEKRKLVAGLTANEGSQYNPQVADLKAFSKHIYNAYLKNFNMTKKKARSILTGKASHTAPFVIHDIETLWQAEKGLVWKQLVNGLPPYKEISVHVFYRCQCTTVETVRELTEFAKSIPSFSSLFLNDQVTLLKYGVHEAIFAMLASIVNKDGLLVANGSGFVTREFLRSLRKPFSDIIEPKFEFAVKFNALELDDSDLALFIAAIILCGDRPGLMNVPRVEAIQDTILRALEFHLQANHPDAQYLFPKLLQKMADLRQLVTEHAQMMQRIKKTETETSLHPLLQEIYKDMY
In short: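 HEK293H PPARd-bla cells; 5 h preincubation 37 C/5% CO2; compound (DMSO) 37 C; LiveBLAzer B/G FRET substrate 2 h RT; fluorescence intensity.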

[11] = qHTS assay to identify small molecule antagonists of the peroxisome proliferator-activated receptor delta (PPARd) signaling pathway - cell viability counter screen (AID 743213); further: nearly all actives have a fitted effect of over 50% in size
In short: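 Viability counter-screen, qHTS format: PPARd-bla HEK293H, L165041 300 nM final, 17 h compound exposure at 37 C, CellTiter-Glo luminescence after 30 min RT.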

[12] = biological target: Peroxisome proliferator-activated receptor delta (Homo sapiens) (UniProt Q03181); assay: qHTS assay to identify small molecule antagonists of the peroxisome proliferator-activated receptor delta (PPARd) signaling pathway (AID 743215; active means well fitted inhibition curve with a large enough effect in the signal ratio in the repeat runs, not every such curve was filed as active; the % refers to the signal ratio;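 further: cells stimulated with agonist L165041 at 300 nM final during compound exposure; series mostly up to about 62 µM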)
In short: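 Antagonist-mode beta-lactamase reporter screen: HEK293H cells with UAS-bla under PPARd control, stimulated by 300 nM L165041 (final) alongside test compound for 17 h at 37 C, then FRET fluorescence after 2 h substrate incubation.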

[13] = qHTS assay to identify small molecule agonists of the farnesoid-X-receptor (FXR) signaling pathway - cell viability counter screen (AID 743218); further: nearly all actives have a fitted effect of over 45% in size
In short: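 In GeneBLAzer FXR-UAS-bla HEK 293T cells, compounds act for 16 h at 37 C. Cell viability is then scored in the reporter wells by CellTiter-Glo, 30 min at RT, luminescence.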

[14] = qHTS assay to identify small molecule antagonists of the farnesoid-X-receptor (FXR) signaling pathway - cell viability counter screen (AID 743221; active means well fitted cell-killing curve with a large enough effect in the repeat runs, not every such curve was filed as active; further: nearly all actives have a fitted effect of over 50% in size)
In short: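 Compound effects on cell number were measured as CellTiter-Glo luminescence in HEK 293T cells expressing FXR-UAS-bla, after 16 h at 37 C with 50 uM CDCA (final).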

[15] = biological target: Vitamin D3 receptor (Homo sapiens) (UniProt P11473); assay: qHTS assay to identify small molecule agonists of the vitamin D receptor (VDR) signaling pathway (AID 743222; calls by dose curve)
Vitamin D3 receptor (Homo sapiens), sequence (P11473 whole entry, looked up): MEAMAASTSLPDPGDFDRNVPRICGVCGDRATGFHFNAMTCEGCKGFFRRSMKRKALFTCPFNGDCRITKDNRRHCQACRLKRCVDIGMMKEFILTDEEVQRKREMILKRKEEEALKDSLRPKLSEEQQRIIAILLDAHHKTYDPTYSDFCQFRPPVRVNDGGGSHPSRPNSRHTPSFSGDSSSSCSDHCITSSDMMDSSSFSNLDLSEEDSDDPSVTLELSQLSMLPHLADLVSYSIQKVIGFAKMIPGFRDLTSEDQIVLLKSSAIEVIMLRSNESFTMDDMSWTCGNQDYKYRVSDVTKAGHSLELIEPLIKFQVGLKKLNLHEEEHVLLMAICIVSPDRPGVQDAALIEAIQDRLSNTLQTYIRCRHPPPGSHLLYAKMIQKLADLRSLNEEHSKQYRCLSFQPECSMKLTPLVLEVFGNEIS
In short: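 Agonist activity measured in VDR-bla reporter cells. Exposure 16 h, 37C, 5% CO2; detection by B/G FRET substrate, 2 h RT.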

[16] = biological target: Vitamin D3 receptor (Homo sapiens) (UniProt P11473); assay: qHTS assay to identify small molecule antagonists of the vitamin D receptor (VDR) signaling pathway (AID 743223; active means well fitted inhibition curve with a large enough effect in the signal ratio in the repeat runs, not every such curve was filed as active; the % refers to the signal ratio)
In short: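 Beta-lactamase activity in VDR-bla cells is measured by FRET substrate fluorescence (2 h, room temperature) after cells spend 16 h at 37C with test compound and 3 nM final 1alpha,25-dihydroxyvitamin D3.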

[17] = qHTS assay to identify small molecule agonists of the vitamin D receptor (VDR) signaling pathway - cell viability counter screen (AID 743224); further: series mostly up to about 63 µM; nearly all actives have a fitted effect of over 50% in size
In short: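 VDR-bla cell line, quantitative HTS format; 16 h compound incubation (37C, 5% CO2); ATP-based CellTiter-Glo luminescence measured in the reporter assay wells.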

[18] = biological target: Bile acid receptor (Homo sapiens) (UniProt Q96RI1); assay: qHTS assay to identify small molecule antagonists of the farnesoid-X-receptor (FXR) signaling pathway (AID 743217; active means well fitted inhibition curve with a large enough effect in the signal ratio in the repeat runs, not every such curve was filed as active; the % refers to the signal ratio)
Bile acid receptor (Homo sapiens), sequence (Q96RI1 whole entry, looked up): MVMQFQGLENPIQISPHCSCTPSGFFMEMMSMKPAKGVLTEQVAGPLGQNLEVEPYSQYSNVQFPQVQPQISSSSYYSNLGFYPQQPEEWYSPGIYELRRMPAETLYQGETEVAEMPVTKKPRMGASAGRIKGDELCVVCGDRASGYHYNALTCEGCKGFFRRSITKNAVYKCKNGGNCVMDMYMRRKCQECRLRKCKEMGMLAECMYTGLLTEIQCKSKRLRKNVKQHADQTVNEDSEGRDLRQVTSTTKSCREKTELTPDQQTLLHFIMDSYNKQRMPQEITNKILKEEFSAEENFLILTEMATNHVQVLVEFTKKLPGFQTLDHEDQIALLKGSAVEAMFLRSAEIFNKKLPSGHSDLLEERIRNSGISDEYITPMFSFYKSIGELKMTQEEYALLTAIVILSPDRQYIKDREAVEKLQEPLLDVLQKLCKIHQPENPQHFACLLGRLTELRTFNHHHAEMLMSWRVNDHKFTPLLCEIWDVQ
In short: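 Beta-lactamase reporter under UAS control in HEK 293T cells; compound exposure 16 h at 37 °C in the presence of chenodeoxycholic acid (50 uM final); signal from B/G FRET substrate after 2 h at room temperature.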

[19] = biological target: Bile acid receptor (Homo sapiens) (UniProt Q96RI1); assay: qHTS assay to identify small molecule agonists of the farnesoid-X-receptor (FXR) signaling pathway (AID 743220; active means well fitted activation curve with a large enough effect in the signal ratio in the repeat runs, not every such curve was filed as active; the % refers to the signal ratio)
In short: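 Beta-lactamase reporter under UAS control in GeneBLAzer FXR HEK 293T cells (5000/well) measured with LiveBLAzer FRET substrate after 2 h at room temperature. Compound exposure lasted 16 h at 37C.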

[20] = qHTS assay to identify small molecule antagonists of the vitamin D receptor (VDR) signaling pathway - cell viability counter screen (AID 743225); further: nearly all actives have a fitted effect of over 50% in size
In short: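 In this counter screen, VDR-bla HEK 293T cells receive test compound plus 3 nM final calcitriol for 16 h at 37C. Room-temperature steps of 2 h with the beta-lactamase substrate, then 30 min with CellTiter-Glo, precede the luminescence read.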

Measured: Potency

CCC(C)c1ccccc1O (stereo unspecified)
not listed: [18] | [19] | [20]
inactive: all other assays above

CC(=O)CC/C=C(\C)CCC=C(C)C
not listed: [9] | [10] | [12] | [18] | [19] | [20]
inactive: all other assays above

CC(C)OB(OC(C)C)OC(C)C
not listed: [10] | [12] | [20]
inactive: all other assays above

COC(=O)c1ccccc1
not listed: [9] | [18] | [19]
inactive: all other assays above

COC(=O)Nc1nc2ccc(S(=O)c3ccccc3)cc2[nH]1 (stereo unspecified)
not listed: [9] | [10] | [12] | [16] | [18] | [19]
inactive: all other assays above

O=Cc1ccccc1O
not listed: [8] | [9] | [18] | [19]
inactive: all other assays above

CN(C)CCN(Cc1cccs1)c1ccccn1
not listed: [18] | [19]
inactive: all other assays above

CCCCCCCCCC(=O)OC
not listed: [15] | [16]
inactive: all other assays above
